Source: paper PMC7862700, “An all-to-all approach to the identification of sequence-specific readers for epigenetic DNA modifications on cytosine”

Tests used:
Test in all cases: DAPPL (digital affinity profiling via proximity ligation, sequencing); 10 mM Tris-HCl pH 7.5, 50 mM NaCl, 1 mM DTT, 4% glycerol, room temperature, 30 min; GST-TFs on glutathione beads, 16-mer random dsDNA library, 0.1% formaldehyde crosslink after washing; high values mean tight binding
FLI1 = molecular target: T1, FLI1 (Homo sapiens, UniProt Q01543 1-452); details: protein: recombinant; tags: N-terminal GST; dsDNA, one strand shown
T1 sequence: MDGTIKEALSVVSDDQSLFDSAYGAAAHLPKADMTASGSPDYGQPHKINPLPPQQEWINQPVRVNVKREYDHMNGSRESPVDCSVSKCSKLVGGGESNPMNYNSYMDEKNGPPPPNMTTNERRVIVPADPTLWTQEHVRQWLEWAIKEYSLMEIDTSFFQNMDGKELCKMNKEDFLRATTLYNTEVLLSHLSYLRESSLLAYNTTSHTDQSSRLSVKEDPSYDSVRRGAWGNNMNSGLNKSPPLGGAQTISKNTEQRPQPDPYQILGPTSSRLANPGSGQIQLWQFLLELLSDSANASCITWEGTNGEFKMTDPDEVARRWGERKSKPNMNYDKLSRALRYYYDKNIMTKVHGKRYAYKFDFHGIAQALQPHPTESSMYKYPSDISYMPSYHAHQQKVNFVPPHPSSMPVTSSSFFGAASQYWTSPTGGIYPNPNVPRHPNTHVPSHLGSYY
Summary of the method: (§1)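 Sequencing on an Illumina NextSeq500 followed washing, crosslinking with 0.1% formaldehyde, proximity ligation (BsaI/T4 ligase, 1 h, 37 °C) and PCR amplification of pools that had been incubated for 30 min at room temperature with 200 nmole of a random double-stranded 16-mer DNA library in Tris/NaCl/DTT/glycerol buffer. Each pool held DNA-barcoded human transcription factors, expressed in yeast as GST fusions and captured on glutathione beads, plus a tag-only sample. Binding signal is a hexamer's read frequency for a factor divided by its frequency in the tag-only sample.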

ELK1 = molecular target: T2, ELK1 (Homo sapiens, UniProt P19419 1-428); details: protein: recombinant; tags: N-terminal GST; dsDNA, one strand shown
T2 sequence: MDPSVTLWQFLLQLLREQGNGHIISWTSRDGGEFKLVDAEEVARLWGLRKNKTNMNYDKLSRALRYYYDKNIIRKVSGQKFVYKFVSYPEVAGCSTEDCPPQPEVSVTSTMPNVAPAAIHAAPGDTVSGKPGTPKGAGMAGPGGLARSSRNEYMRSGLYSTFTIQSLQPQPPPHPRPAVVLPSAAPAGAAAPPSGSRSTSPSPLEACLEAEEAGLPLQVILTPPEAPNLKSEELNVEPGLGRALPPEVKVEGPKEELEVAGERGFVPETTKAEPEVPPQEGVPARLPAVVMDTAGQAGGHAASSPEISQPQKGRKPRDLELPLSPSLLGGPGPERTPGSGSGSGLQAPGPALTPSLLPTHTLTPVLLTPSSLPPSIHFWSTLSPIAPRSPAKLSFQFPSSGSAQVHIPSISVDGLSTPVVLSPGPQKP
Summary of the method: as §1

GABPA = molecular target: T3, GABPA (Homo sapiens, UniProt Q06546 1-454); details: protein: recombinant; tags: N-terminal GST; dsDNA, one strand shown
T3 sequence: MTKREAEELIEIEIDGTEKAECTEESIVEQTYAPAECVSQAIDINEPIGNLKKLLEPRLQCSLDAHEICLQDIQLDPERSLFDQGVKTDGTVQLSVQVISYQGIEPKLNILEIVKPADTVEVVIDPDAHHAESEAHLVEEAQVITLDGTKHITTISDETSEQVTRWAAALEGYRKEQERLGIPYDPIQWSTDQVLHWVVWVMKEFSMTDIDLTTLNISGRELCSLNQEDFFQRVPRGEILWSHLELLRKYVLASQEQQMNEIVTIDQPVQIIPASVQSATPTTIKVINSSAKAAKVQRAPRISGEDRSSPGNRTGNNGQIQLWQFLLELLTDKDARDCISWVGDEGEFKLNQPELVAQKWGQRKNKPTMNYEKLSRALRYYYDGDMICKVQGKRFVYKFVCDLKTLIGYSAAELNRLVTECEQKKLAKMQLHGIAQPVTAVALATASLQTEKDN
Summary of the method: as §1

ERG = molecular target: T4, ERG (Homo sapiens, UniProt P11308 1-479); details: protein: recombinant; tags: N-terminal GST; dsDNA, one strand shown
T4 sequence: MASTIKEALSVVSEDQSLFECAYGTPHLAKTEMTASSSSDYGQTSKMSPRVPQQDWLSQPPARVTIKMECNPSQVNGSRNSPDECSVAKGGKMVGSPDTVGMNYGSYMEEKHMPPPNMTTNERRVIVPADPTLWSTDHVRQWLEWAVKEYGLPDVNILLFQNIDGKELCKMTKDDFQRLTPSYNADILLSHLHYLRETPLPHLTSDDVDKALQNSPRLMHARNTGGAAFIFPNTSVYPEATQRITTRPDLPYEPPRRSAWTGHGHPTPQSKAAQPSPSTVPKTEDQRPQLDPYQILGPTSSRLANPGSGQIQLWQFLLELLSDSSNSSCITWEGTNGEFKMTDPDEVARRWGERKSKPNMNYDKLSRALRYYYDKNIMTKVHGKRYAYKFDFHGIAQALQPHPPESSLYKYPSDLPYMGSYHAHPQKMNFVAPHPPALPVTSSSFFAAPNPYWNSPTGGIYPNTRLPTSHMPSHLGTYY
Summary of the method: as §1

ELF1 = ELF1 (Homo sapiens, UniProt P32519 1-619); details: protein: recombinant; tags: N-terminal GST; dsDNA, one strand shown
Summary of the method: as §1

EHF = molecular target: T5, EHF (Homo sapiens, UniProt Q9NZC4 1-300); details: protein: recombinant; tags: N-terminal GST; dsDNA, one strand shown
T5 sequence: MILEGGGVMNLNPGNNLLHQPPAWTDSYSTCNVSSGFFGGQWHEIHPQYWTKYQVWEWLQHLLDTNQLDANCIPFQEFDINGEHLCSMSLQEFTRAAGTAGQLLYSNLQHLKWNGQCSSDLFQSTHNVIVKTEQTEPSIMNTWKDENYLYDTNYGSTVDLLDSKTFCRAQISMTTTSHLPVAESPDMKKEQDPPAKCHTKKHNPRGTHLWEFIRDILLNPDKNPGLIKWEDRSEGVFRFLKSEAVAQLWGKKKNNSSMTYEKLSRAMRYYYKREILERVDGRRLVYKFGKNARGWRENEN
Summary of the method: as §1

SPI1 = SPI1 (Homo sapiens, UniProt P17947 1-270); details: protein: recombinant; tags: N-terminal GST; dsDNA, one strand shown
Summary of the method: as §1

SPIB = SPIB (Homo sapiens, UniProt Q01892 1-262); details: protein: recombinant; tags: N-terminal GST; dsDNA, one strand shown
Summary of the method: as §1

ELK3 = molecular target: T6, ELK3 (Homo sapiens, UniProt P41970 1-407); details: protein: recombinant; tags: N-terminal GST; dsDNA, one strand shown
T6 sequence: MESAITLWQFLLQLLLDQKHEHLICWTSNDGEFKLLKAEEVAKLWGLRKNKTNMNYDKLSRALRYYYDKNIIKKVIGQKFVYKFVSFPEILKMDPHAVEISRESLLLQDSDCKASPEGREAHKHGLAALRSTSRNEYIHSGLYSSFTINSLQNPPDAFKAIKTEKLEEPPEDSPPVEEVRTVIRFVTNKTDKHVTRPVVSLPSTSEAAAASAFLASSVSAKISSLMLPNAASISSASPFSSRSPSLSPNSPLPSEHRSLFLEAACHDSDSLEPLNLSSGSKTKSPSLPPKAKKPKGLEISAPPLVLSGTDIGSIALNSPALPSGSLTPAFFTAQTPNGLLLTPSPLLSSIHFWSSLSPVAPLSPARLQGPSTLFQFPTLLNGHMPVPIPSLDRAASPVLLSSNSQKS
Summary of the method: as §1

FEV = molecular target: T7, FEV (Homo sapiens, UniProt Q99581 1-238); details: protein: recombinant; tags: N-terminal GST; dsDNA, one strand shown
T7 sequence: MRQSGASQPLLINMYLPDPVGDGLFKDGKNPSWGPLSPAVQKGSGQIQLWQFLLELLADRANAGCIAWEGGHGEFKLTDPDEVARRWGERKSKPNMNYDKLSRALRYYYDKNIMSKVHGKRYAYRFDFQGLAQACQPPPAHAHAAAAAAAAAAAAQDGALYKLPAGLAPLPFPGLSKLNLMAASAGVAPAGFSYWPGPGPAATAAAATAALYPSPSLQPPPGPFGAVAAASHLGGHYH
Summary of the method: as §1

ETV5 = ETV5 (Homo sapiens, UniProt P41161 1-510); details: protein: recombinant; tags: N-terminal GST; dsDNA, one strand shown
Summary of the method: as §1

HSF1 = HSF1 (Homo sapiens, UniProt Q00613 1-529); details: protein: recombinant; tags: N-terminal GST; chain copies: 3; dsDNA, one strand shown
Summary of the method: as §1

SPIC = molecular target: T8, SPIC (Homo sapiens, UniProt Q8N5J4 1-248); details: protein: recombinant; tags: N-terminal GST; dsDNA, one strand shown
T8 sequence: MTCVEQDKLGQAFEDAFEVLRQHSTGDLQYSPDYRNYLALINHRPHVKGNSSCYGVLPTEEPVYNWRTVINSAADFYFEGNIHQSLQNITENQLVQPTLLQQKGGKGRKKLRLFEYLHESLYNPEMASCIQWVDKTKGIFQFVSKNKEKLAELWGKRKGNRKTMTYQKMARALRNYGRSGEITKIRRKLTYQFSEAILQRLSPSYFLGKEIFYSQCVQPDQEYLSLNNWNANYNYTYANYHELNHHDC
Summary of the method: as §1

ELF4 = ELF4 (Homo sapiens, UniProt Q99607 1-663); details: protein: recombinant; tags: N-terminal GST; dsDNA, one strand shown
Summary of the method: as §1

ELK4 = molecular target: T9, ELK4 (Homo sapiens, UniProt P28324-2 1-405); details: protein: recombinant; tags: N-terminal GST; dsDNA, one strand shown
T9 sequence: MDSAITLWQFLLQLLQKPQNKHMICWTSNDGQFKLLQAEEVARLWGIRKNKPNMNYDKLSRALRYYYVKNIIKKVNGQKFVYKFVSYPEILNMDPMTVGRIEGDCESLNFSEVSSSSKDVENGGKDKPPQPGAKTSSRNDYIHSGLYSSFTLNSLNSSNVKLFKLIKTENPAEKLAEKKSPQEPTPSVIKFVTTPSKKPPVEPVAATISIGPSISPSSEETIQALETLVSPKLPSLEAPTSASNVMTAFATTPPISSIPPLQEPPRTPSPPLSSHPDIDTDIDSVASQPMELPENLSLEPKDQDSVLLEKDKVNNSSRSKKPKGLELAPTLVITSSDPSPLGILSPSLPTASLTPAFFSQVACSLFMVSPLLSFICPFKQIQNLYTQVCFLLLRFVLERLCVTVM
Summary of the method: as §1

ETV2 = molecular target: T10, ETV2 (Homo sapiens, UniProt O00321 1-342); details: protein: recombinant; tags: N-terminal GST; dsDNA, one strand shown
T10 sequence: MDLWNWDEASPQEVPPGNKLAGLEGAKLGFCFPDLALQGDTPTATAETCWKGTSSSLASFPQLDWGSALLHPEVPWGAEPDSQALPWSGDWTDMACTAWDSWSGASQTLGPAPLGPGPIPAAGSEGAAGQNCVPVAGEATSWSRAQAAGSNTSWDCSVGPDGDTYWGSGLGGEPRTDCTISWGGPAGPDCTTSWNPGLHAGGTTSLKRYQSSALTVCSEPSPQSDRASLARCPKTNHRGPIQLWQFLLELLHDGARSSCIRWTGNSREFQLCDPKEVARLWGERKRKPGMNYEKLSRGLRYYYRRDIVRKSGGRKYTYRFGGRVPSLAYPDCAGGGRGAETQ
Summary of the method: as §1

ELF3 = molecular target: T11, ELF3 (Homo sapiens, UniProt P78545 1-371); details: protein: recombinant; tags: N-terminal GST; dsDNA, one strand shown
T11 sequence: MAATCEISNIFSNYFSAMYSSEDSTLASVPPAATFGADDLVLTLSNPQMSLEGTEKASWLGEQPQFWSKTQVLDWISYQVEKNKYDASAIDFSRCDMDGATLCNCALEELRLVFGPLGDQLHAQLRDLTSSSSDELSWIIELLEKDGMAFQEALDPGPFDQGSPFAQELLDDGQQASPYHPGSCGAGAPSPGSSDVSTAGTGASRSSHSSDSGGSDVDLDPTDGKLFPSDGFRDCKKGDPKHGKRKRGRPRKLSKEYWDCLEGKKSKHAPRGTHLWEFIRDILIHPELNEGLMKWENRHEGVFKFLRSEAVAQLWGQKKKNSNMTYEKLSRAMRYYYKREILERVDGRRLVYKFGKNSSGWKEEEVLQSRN
Summary of the method: as §1

CRX = CRX (Homo sapiens, UniProt O43186 1-299); details: protein: recombinant; tags: N-terminal GST; dsDNA, one strand shown
Summary of the method: as §1

ETV1 = ETV1 (Homo sapiens, UniProt P50549 1-477); details: protein: recombinant; tags: N-terminal GST; dsDNA, one strand shown
Summary of the method: as §1

Chain of ELF4 (Q99607 whole entry): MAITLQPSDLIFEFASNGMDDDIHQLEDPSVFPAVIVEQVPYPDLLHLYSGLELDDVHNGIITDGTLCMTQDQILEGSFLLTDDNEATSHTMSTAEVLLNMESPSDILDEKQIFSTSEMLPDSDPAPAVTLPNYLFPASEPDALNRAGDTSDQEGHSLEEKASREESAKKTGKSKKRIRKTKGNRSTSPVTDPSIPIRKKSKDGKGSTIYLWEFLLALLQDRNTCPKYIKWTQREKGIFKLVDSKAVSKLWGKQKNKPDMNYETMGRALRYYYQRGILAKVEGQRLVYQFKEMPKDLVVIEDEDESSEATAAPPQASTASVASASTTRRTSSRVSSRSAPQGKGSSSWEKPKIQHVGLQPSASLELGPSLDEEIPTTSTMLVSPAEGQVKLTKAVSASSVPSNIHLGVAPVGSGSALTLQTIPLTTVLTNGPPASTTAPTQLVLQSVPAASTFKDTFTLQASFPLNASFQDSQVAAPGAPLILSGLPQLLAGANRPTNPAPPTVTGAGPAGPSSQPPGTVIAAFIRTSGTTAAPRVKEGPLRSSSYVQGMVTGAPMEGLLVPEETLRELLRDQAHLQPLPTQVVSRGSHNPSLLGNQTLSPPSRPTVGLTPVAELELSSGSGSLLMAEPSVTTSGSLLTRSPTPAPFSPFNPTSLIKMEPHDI
Chain of CRX (O43186 whole entry): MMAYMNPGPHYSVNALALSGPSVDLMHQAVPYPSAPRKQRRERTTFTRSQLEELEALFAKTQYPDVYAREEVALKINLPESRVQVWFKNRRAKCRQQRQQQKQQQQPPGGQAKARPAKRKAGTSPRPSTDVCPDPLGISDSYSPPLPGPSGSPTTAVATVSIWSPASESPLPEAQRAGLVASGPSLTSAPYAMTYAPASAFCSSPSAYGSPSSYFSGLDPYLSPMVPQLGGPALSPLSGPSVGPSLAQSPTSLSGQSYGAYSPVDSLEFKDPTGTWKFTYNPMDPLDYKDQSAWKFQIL
Chain of ETV5 (P41161 whole entry): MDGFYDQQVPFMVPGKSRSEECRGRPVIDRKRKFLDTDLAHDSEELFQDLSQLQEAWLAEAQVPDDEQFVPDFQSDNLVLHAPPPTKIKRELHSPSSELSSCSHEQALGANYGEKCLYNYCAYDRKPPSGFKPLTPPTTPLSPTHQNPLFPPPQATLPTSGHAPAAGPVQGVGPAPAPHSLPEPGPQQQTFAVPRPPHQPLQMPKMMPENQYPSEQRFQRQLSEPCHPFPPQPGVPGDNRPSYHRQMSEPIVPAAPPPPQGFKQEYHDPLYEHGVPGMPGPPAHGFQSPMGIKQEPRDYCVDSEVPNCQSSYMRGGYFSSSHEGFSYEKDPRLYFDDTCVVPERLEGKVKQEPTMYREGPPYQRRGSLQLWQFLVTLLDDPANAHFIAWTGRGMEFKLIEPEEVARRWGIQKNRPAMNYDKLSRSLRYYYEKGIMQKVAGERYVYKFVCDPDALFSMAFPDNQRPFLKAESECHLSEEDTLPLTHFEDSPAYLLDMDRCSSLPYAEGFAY
Chain of SPIB (Q01892 whole entry): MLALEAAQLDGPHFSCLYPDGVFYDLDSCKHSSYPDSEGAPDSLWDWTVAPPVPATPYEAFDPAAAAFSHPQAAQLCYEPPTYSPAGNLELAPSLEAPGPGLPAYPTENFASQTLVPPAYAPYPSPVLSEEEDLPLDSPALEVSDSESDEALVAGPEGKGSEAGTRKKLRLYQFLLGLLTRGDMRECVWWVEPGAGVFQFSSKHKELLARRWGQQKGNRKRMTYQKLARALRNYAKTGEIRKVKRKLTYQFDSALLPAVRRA
Chain of ELF1 (P32519 whole entry): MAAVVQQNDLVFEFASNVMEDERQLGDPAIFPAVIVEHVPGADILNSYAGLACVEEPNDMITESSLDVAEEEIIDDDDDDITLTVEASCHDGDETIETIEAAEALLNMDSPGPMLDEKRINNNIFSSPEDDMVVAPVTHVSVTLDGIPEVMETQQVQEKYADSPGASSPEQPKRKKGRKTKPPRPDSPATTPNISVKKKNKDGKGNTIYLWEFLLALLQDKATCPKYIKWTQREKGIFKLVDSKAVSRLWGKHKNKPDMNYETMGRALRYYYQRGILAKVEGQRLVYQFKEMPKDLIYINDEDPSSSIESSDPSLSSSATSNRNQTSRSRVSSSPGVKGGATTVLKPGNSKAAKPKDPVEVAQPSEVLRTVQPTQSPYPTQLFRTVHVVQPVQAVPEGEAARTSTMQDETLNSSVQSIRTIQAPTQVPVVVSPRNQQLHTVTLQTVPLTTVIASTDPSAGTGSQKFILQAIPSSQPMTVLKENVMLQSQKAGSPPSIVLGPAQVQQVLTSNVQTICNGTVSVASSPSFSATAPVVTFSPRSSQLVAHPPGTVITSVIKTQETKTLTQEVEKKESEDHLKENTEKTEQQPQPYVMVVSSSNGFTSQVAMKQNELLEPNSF
Chain of ETV1 (P50549 whole entry): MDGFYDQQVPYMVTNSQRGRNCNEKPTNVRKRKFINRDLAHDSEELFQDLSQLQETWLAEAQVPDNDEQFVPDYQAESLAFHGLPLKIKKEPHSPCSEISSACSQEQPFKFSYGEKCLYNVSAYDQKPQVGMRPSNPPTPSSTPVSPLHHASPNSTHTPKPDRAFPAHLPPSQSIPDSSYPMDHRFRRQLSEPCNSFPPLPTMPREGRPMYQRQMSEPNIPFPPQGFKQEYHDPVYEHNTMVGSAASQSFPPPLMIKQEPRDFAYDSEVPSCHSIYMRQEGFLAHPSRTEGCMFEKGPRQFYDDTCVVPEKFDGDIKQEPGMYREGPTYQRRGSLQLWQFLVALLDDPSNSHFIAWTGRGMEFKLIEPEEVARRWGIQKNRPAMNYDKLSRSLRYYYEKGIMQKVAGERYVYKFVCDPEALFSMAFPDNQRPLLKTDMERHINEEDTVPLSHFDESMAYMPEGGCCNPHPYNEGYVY
Chain of HSF1 (Q00613 whole entry): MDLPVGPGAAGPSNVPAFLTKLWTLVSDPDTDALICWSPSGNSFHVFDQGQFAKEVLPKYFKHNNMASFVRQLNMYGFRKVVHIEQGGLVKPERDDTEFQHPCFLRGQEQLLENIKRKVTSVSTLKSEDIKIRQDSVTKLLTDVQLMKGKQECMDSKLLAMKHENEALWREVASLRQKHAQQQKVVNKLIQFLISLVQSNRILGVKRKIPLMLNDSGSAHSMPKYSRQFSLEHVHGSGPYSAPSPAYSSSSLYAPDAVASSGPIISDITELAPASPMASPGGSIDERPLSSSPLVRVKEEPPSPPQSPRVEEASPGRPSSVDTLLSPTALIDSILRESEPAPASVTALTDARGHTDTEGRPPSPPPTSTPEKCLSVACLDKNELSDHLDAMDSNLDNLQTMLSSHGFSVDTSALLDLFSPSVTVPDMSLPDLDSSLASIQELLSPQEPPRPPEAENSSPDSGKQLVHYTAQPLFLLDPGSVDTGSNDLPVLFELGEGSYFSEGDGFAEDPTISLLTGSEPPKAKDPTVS

TGTTAA
binding signal (FLI1): 1.11 fold enrichment (6-mer frequency, TF over GST control) | binding signal (ELK1): 1.15 fold enrichment (6-mer frequency, TF over GST control) | binding signal (GABPA): 1.17 fold enrichment (6-mer frequency, TF over GST control) | binding signal (ERG): 1.11 fold enrichment (6-mer frequency, TF over GST control) | binding signal (ELF1): 1.09 fold enrichment (6-mer frequency, TF over GST control) | binding signal (EHF): 1.03 fold enrichment (6-mer frequency, TF over GST control) | binding signal (SPI1): 1.07 fold enrichment (6-mer frequency, TF over GST control) | binding signal (SPIB): 1.13 fold enrichment (6-mer frequency, TF over GST control) | binding signal (ELK3): 1.15 fold enrichment (6-mer frequency, TF over GST control) | binding signal (FEV): 1.1 fold enrichment (6-mer frequency, TF over GST control) | binding signal (ETV5): 1.05 fold enrichment (6-mer frequency, TF over GST control) | binding signal (HSF1): 1.3 fold enrichment (6-mer frequency, TF over GST control) | binding signal (SPIC): 1.19 fold enrichment (6-mer frequency, TF over GST control) | binding signal (ELF4): 1.17 fold enrichment (6-mer frequency, TF over GST control) | binding signal (ELK4): 1.16 fold enrichment (6-mer frequency, TF over GST control) | binding signal (ETV2): 1.06 fold enrichment (6-mer frequency, TF over GST control) | binding signal (ELF3): 1.24 fold enrichment (6-mer frequency, TF over GST control) | binding signal (CRX): 1.67 fold enrichment (6-mer frequency, TF over GST control) | binding signal (ETV1): 1.13 fold enrichment (6-mer frequency, TF over GST control)
